Values joined by “and” are separate entries in the source; they are usually repeats but may differ in a detail not shown here. Equal entries are not always repeated. The source holds several records for some structures; these can differ, active in one and inactive in another. Active and inactive are the calls of the source. Rule for the calls: active = hit-call score of the fitted dose curve at least 0.9, where 1 is the maximum; inactive = score below 0.9.
Key:
Conditions in all cases: mRNA level, 48 h; actives raise or lower the signal
[1] = read-out: Bcl-2 (BAX) gene, BAX (gene 581); assay: LTEA_HepaRG_BAX: Life Technologies and Expression Analysis (LTEA) Assay for Bcl-2 (BAX) gene using HepaRG (AID 2283470)
How it was run: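 Human HepaRG cells treated in duplicate for 48 h across eight concentrations (max 100 uM, 0.5% DMSO); BAX expression measured by qRT-PCR.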

[2] = read-out: adenosine kinase (ADK) gene, ADK (gene 132); assay: LTEA_HepaRG_ADK: Life Technologies and Expression Analysis (LTEA) Assay for adenosine kinase (ADK) gene using HepaRG (AID 2283471)
How it was run: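 Read-out is ADK transcript level measured by qRT-PCR and normalised to three housekeeping genes. Cells are human HepaRG, dosed for 48 h at up to 100 uM in 0.5% DMSO. Gain or loss of signal is fitted against DMSO controls.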

[3] = read-out: Alpha-fetoprotein (AFP) gene, AFP (gene 174); assay: LTEA_HepaRG_AFP: Life Technologies and Expression Analysis (LTEA) Assay for Alpha-fetoprotein (AFP) gene using HepaRG (AID 2283472)
How it was run: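 Measures AFP mRNA change in HepaRG after 48 h chemical exposure (8 half-log concentrations, highest 100 uM, 0.5% DMSO). Fold change relative to DMSO, fitted in both directions.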

BCL2L11 (gene 10018) = assay: LTEA_HepaRG_BCL2L11: Life Technologies and Expression Analysis (LTEA) Assay for Bcl-2 (BCL2L11) gene using HepaRG (AID 2283473)
How it was run: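 Differentiated human HepaRG cells were exposed 48 h in serum-free induction medium to eight half-log concentrations up to 100 uM in 0.5% DMSO, in duplicate. BCL2L11 mRNA was quantified by TaqMan qRT-PCR, normalized to ACTB, GAPDH and POLR2A; induction or repression fitted versus DMSO.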

[4] = read-out: Apolipoprotein A-V (APOA5) gene, APOA5 (gene 116519); assay: LTEA_HepaRG_APOA5: Life Technologies and Expression Analysis (LTEA) Assay for Apolipoprotein A-V (APOA5) gene using HepaRG (AID 2283474)
How it was run: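 Differentiated HepaRG cells in serum-free induction medium, exposed 48 h in duplicate to eight half-log concentrations topping at 100 uM (0.5% DMSO). APOA5 mRNA by Fluidigm TaqMan qRT-PCR, normalized to ACTB, GAPDH and POLR2A; bidirectional fit versus DMSO.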

[5] = read-out: Bcl-2 (BID) gene, BID (gene 637); assay: LTEA_HepaRG_BID: Life Technologies and Expression Analysis (LTEA) Assay for Bcl-2 (BID) gene using HepaRG (AID 2283476)
How it was run: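 Assay used HepaRG hepatic cells treated 48 h in serum-free medium with half-log dilutions from 100 uM. Endpoint: BID mRNA, qRT-PCR, normalized to ACTB/GAPDH/POLR2A.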

[6] = read-out: Cytochrome P450 (CYP24A1), CYP24A1 (gene 1591); assay: LTEA_HepaRG_CYP24A1: Life Technologies and Expression Analysis (LTEA) Assay for Cytochrome P450 (CYP24A1) using HepaRG (AID 2283478)
How it was run: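 HepaRG cells plated 48 h, then exposed in duplicate in serum-free induction medium for 48 h to 8-point half-log series from 100 uM in 0.5% DMSO. CYP24A1 mRNA by Fluidigm qRT-PCR, normalized to ACTB, GAPDH, POLR2A; bidirectional fit versus DMSO.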

[7] = read-out: Cytochrome P450 (CYP1A2), CYP1A2 (gene 1544); assay: LTEA_HepaRG_CYP1A2: Life Technologies and Expression Analysis (LTEA) Assay for Cytochrome P450 (CYP1A2) using HepaRG (AID 2283479)
How it was run: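 Differentiated human HepaRG cells in serum-free induction medium exposed 48 hours in duplicate to 8 half-log concentrations from 100 uM, 0.5% DMSO. CYP1A2 mRNA quantified by qRT-PCR, normalized to ACTB, GAPDH and POLR2A; bidirectional fitting versus DMSO.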

[8] = read-out: cysteine-aspartic acid protease (CASP8), CASP8 (gene 841); assay: LTEA_HepaRG_CASP8: Life Technologies and Expression Analysis (LTEA) Assay for cysteine-aspartic acid protease (CASP8) using HepaRG (AID 2283480)
How it was run: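 qRT-PCR readout of CASP8 mRNA, normalized to three housekeeping genes, after 48 h chemical exposure of HepaRG cells; 8-point half-log series, top 100 uM, 0.5% DMSO vehicle. Bidirectional curve fitting against DMSO baseline.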

[9] = read-out: Cytochrome P450 (CYP2B6), CYP2B6 (gene 1555); assay: LTEA_HepaRG_CYP2B6: Life Technologies and Expression Analysis (LTEA) Assay for Cytochrome P450 (CYP2B6) using HepaRG (AID 2283481)
How it was run: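 Differentiated human HepaRG cells in serum-free induction medium, dosed in duplicate for 48 h over 8 half-log concentrations topping at 100 uM (0.5% DMSO). CYP2B6 mRNA measured by TaqMan qRT-PCR, normalized to ACTB, GAPDH, POLR2A; bidirectional fit versus DMSO.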

[10] = read-out: Cytochrome P450 2C19 (Homo sapiens) (UniProt P33261); assay: LTEA_HepaRG_CYP2C19: Life Technologies and Expression Analysis (LTEA) Assay for CYP2C19 using HepaRG (AID 2283482)
How it was run: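 Differentiated HepaRG cells in serum-free induction medium exposed 48 h in duplicate, 8 concentrations from 100 uM by half-log steps in 0.5% DMSO. CYP2C19 mRNA measured by TaqMan qRT-PCR, normalized to ACTB, GAPDH, POLR2A. Bidirectional fit versus DMSO.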

CYP2C8 (gene 1558) = assay: LTEA_HepaRG_CYP2C8: Life Technologies and Expression Analysis (LTEA) Assay for CYP2C8 using HepaRG (AID 2283483)
How it was run: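 HepaRG (human liver line), 48 h chemical exposure, 8-pt half-log series from 100 uM, 0.5% DMSO vehicle. Readout: CYP2C8 transcript by qRT-PCR, housekeeping-normalized. Bidirectional fit vs DMSO baseline.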

CYP2E1 (gene 1571) = assay: LTEA_HepaRG_CYP2E1: Life Technologies and Expression Analysis (LTEA) Assay for CYP2E1 using HepaRG (AID 2283485)
How it was run: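 Assay uses 48 h exposure of HepaRG hepatic cells, eight concentrations to 100 uM. Expression of CYP2E1 is quantified by TaqMan qRT-PCR with ACTB, GAPDH and POLR2A normalization; curves fitted in both directions relative to vehicle.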

CYP4A11 (gene 1579) = assay: LTEA_HepaRG_CYP4A11: Life Technologies and Expression Analysis (LTEA) Assay for CYP4A11 using HepaRG (AID 2283486)
How it was run: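 Differentiated HepaRG cells, 48 h after plating, exposed in duplicate for 48 h to 8 half-log concentrations up to 100 uM in 0.5% DMSO in serum-free induction medium. CYP4A11 mRNA measured by TaqMan qRT-PCR, normalized to ACTB, GAPDH and POLR2A.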

[11] = read-out: Cytochrome P450 3A4 (Homo sapiens) (UniProt P08684); assay: LTEA_HepaRG_CYP3A4: Life Technologies and Expression Analysis (LTEA) Assay for CYP3A4 using HepaRG (AID 2283487)
How it was run: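 HepaRG, 48 h exposure, 8-pt CRC from 100 uM (half-log), 0.5% DMSO, duplicates; serum-free induction medium. Readout: CYP3A4 mRNA, qRT-PCR, ACTB/GAPDH/POLR2A normalization. Bidirectional fit vs DMSO.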

[12] = read-out: DNA damage-inducible transcript 3 (DDIT3), DDIT3 (gene 1649); assay: LTEA_HepaRG_DDIT3: Life Technologies and Expression Analysis (LTEA) Assay for DNA damage-inducible transcript 3 (DDIT3) using HepaRG (AID 2283488)
How it was run: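 Eight-point concentration-response (100 uM highest, half-log dilutions) in HepaRG, 48 h, duplicate wells. Endpoint: qRT-PCR mRNA, normalized (ACTB, GAPDH, POLR2A), bidirectional fitting with DMSO as baseline.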

[13] = read-out: Pro-epidermal growth factor (Homo sapiens) (UniProt P01133); assay: LTEA_HepaRG_EGF: Life Technologies and Expression Analysis (LTEA) Assay for Epidermal growth factor (EGF) using HepaRG (AID 2283489)
How it was run: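 HepaRG cells (~100,000/well, 48 h pre-culture) exposed in duplicate for 48 h in serum-free induction medium to 8 half-log concentrations up to 100 uM in 0.5% DMSO. EGF mRNA by qRT-PCR, normalized to ACTB/GAPDH/POLR2A; bidirectional fit versus DMSO.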

[14] = read-out: Early growth response protein 1 (EGR1) transcription factor, EGR1 (gene 1958); assay: LTEA_HepaRG_EGR1: Life Technologies and Expression Analysis (LTEA) Assay for Early growth response protein 1 (EGR1) transcription factor using HepaRG (AID 2283490)
How it was run: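 HepaRG, 48 h exposure, 8-pt half-log series from 100 uM, 0.5% DMSO vehicle; EGR1 transcript by TaqMan qRT-PCR (Fluidigm array), housekeeping-normalized; bidirectional fit relative to DMSO baseline.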

[15] = read-out: Ezrin (EZR), EZR (gene 7430); assay: LTEA_HepaRG_EZR: Life Technologies and Expression Analysis (LTEA) Assay for Ezrin (EZR) using HepaRG (AID 2283491)
How it was run: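 Read-out is EZR transcript level by qRT-PCR, normalized to three housekeeping genes and fitted bidirectionally against the DMSO control. Human HepaRG cells received test chemicals for 48 h at eight half-log concentrations up to 100 uM in 0.5% DMSO.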

[16] = read-out: Cytochrome P450 3A7 (Homo sapiens) (UniProt P24462); assay: LTEA_HepaRG_CYP3A7: Life Technologies and Expression Analysis (LTEA) Assay for CYP3A7 using HepaRG (AID 2283492)
How it was run: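 Differentiated HepaRG cells in serum-free induction medium exposed 48 h in duplicate to 8-point half-log series from 100 uM top in 0.5% DMSO. CYP3A7 mRNA by qRT-PCR, normalized to ACTB/GAPDH/POLR2A, bidirectional fit versus DMSO.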

Measured: AC50

Sequence of Cytochrome P450 3A4 (Homo sapiens) (P08684 whole entry, looked up): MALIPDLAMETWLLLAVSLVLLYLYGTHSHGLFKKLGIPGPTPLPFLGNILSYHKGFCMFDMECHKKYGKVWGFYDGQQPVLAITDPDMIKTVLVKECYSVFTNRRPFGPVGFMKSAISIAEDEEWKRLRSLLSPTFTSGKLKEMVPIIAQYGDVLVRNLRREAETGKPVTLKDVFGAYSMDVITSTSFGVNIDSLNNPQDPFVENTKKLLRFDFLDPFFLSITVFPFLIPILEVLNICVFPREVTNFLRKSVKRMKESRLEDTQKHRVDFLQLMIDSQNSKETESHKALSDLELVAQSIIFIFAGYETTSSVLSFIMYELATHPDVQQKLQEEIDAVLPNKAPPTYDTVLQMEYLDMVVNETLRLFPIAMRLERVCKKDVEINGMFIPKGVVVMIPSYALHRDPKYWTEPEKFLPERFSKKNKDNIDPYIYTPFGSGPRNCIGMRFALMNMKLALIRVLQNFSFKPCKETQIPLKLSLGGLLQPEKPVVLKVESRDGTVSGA
Sequence of Cytochrome P450 3A7 (Homo sapiens) (P24462 whole entry, looked up): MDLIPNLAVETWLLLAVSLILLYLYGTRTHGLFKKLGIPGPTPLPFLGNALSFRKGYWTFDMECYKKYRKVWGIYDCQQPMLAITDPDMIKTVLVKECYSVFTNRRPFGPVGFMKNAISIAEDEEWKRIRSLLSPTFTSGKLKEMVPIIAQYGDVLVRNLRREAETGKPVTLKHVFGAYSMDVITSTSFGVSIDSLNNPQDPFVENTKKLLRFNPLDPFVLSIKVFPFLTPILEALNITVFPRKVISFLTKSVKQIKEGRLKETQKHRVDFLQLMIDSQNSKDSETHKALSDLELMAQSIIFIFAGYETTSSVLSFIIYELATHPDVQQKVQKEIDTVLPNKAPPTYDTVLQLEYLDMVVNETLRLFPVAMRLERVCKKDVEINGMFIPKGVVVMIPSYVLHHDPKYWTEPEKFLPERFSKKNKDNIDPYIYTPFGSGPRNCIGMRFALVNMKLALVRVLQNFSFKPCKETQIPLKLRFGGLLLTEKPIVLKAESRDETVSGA
Sequence of Cytochrome P450 2C19 (Homo sapiens) (P33261 whole entry, looked up): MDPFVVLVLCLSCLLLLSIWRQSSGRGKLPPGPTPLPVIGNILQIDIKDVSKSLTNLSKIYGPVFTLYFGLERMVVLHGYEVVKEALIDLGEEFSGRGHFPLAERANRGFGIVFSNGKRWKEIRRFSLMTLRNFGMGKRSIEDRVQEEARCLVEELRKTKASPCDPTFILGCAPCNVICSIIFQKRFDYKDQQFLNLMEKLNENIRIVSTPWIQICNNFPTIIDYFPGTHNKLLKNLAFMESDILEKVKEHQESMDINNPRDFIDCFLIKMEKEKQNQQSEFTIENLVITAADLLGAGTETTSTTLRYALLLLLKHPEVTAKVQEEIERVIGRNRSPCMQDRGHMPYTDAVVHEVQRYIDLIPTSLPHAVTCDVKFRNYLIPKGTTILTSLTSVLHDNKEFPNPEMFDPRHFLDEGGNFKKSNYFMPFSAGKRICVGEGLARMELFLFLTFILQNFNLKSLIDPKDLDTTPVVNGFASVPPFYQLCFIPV

C[C@]12CCC(=O)C[C@@H]1CC[C@@H]1[C@@H]2CC[C@]2(C)[C@@H](O)CC[C@@H]12
active: [7] 65.1 µM | [10] 23.6 µM | CYP2E1 (gene 1571) 50 µM | CYP4A11 (gene 1579) 23.9 µM
inactive: all other assays above

COc1cc(-c2ccc(N)c(OC)c2)ccc1N
active: [3] 50 µM | [7] 23.6 µM and 25.8 µM | [9] 3.49 µM and 4.26 µM | CYP2E1 (gene 1571) 38.1 µM and 24.1 µM | CYP4A11 (gene 1579) 62.6 µM and 50 µM | [11] 19.9 µM | [12] 80.3 µM | [13] 13.3 µM | [16] 82.9 µM
inactive: [1] | [2] | BCL2L11 (gene 10018) | [4] | [5] | [6] | [8] | [10] | CYP2C8 (gene 1558) | [11] | [12] | [13] | [14] | [15] | [16]

NC(=O)O
inactive: all assays above

ClC1(Cl)C2(Cl)C3(Cl)C4(Cl)C(Cl)(Cl)C5(Cl)C3(Cl)C1(Cl)C5(Cl)C24Cl (centres undefined)
active: [7] 15.8 µM | [9] 730 nM | [10] 3.41 µM | CYP2E1 (gene 1571) 4.06 µM | CYP4A11 (gene 1579) 20 µM | [11] 4.01 µM | [16] 4.64 µM
inactive: all other assays above

— PubChem BioAssay (EPA / NIEHS)
